Where two headings read alike, the source gives them in different places.
Key:
Conditions in all cases: n = 1
TAOK3 = system: TAOK3
TBK1 = system: TBK1
TEC = system: TEC
TESK1 = system: TESK1
TGFBR1 = system: TGFBR1
TGFBR2 = system: TGFBR2
TIE1 = system: TIE1
TIE2 = system: T1, TIE2
T1 construct: gene TEK

TLK1 = system: TLK1
TLK2 = system: TLK2
TNIK = system: TNIK
TNK1 = system: TNK1
TNK2 = system: TNK2
TNNI3K = system: TNNI3K
TRKA = system: T2, TRKA
T2 construct: gene NTRK1

TRKB = system: TRKB
TRKC = system: T3, TRKC
T3 construct: gene NTRK3

TRPM6 = system: TRPM6
TSSK1B = system: TSSK1B
TSSK3 = system: TSSK3
[1] = concentration: 1 μM, replicates: in singlicate
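Further: KINOMEscan kinase panel screen.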

Cc1ccc(NC(=O)Nc2cccc(C(F)(F)F)c2)cc1 [GSK955403]
%Inh (TAOK3; 1 µM): 0%
%Inh (TBK1; 1 µM): 33%
%Inh (TEC; 1 µM): 7%
%Inh (TESK1; 1 µM): 36%
%Inh (TGFBR1; 1 µM): 6%
%Inh (TGFBR2; 1 µM): 0%
%Inh (TIE1; 1 µM): 13%
%Inh (TIE2; 1 µM): 38%
%Inh (TLK1; 1 µM): 20%
%Inh (TLK2; 1 µM): 3%
%Inh (TNIK; 1 µM): 3%
%Inh (TNK1; 1 µM): 17%
%Inh (TNK2; 1 µM): 2%
%Inh (TNNI3K; 1 µM): 0%
%Inh (TRKA; 1 µM): 0%
%Inh (TRKB; 1 µM): 0%
%Inh (TRKC; 1 µM): 0%
%Inh (TRPM6; 1 µM): 0%
%Inh (TSSK1B; 1 µM): 0%
%Inh (TSSK3; 1 µM): 8%

CN(C)CCN(C)C(=O)c1cc(-c2ccncc2)c(-c2ccc(Cl)c(O)c2)o1.Cl.Cl [SB-710397]
%Inh (TAOK3; [1]): 0%
%Inh (TBK1; [1]): 0%
%Inh (TEC; [1]): 6%
%Inh (TESK1; [1]): 43%
%Inh (TGFBR1; [1]): 0%
%Inh (TGFBR2; [1]): 72%
%Inh (TIE1; [1]): 7%
%Inh (TIE2; [1]): 0%
%Inh (TLK1; [1]): 0%
%Inh (TLK2; [1]): 0%
%Inh (TNIK; [1]): 51%
%Inh (TNK1; [1]): 2%
%Inh (TNK2; [1]): 0%
%Inh (TNNI3K; [1]): 17%
%Inh (TRKA; [1]): 0%
%Inh (TRKB; [1]): 43%
%Inh (TRKC; [1]): 35%
%Inh (TRPM6; [1]): 27%
%Inh (TSSK1B; [1]): 24%
%Inh (TSSK3; [1]): 24%

Cc1cccc(-c2nc(C)cc(Nc3ccncc3)n2)n1 [GSK257997]
%Inh (TAOK3; [1]): 0%
%Inh (TBK1; [1]): 15%
%Inh (TEC; [1]): 0%
%Inh (TESK1; [1]): 15%
%Inh (TGFBR1; 1 µM): 100%
%Inh (TGFBR2; [1]): 4%
%Inh (TIE1; [1]): 0%
%Inh (TIE2; [1]): 8%
%Inh (TLK1; [1]): 8%
%Inh (TLK2; [1]): 0%
%Inh (TNIK; [1]): 0%
%Inh (TNK1; [1]): 0%
%Inh (TNK2; [1]): 28%
%Inh (TNNI3K; [1]): 0%
%Inh (TRKA; [1]): 39%
%Inh (TRKB; [1]): 0%
%Inh (TRKC; [1]): 0%
%Inh (TRPM6; [1]): 24%
%Inh (TSSK1B; [1]): 3%
%Inh (TSSK3; [1]): 17%

COc1cccc(-c2cc(-c3c[nH]nc3-c3ccccn3)ccn2)c1 [GW680338]
%Inh (TAOK3; [1]): 0%
%Inh (TBK1; [1]): 0%
%Inh (TEC; [1]): 0%
%Inh (TESK1; [1]): 15%
%Inh (TGFBR1; 1 µM): 54%
%Inh (TGFBR2; [1]): 32%
%Inh (TIE1; [1]): 0%
%Inh (TIE2; [1]): 0%
%Inh (TLK1; [1]): 0%
%Inh (TLK2; [1]): 0%
%Inh (TNIK; [1]): 71%
%Inh (TNK1; [1]): 0%
%Inh (TNK2; [1]): 0%
%Inh (TNNI3K; [1]): 9%
%Inh (TRKA; [1]): 38%
%Inh (TRKB; [1]): 0%
%Inh (TRKC; [1]): 11%
%Inh (TRPM6; [1]): 0%
%Inh (TSSK1B; [1]): 0%
%Inh (TSSK3; [1]): 11%

Cc1cccc(-c2nc(Nc3ccncc3)c3ccccc3n2)n1 [GW855857]
%Inh (TAOK3; [1]): 0%
%Inh (TBK1; [1]): 41%
%Inh (TEC; [1]): 10%
%Inh (TESK1; [1]): 14%
%Inh (TGFBR2; [1]): 95.7%
%Inh (TIE1; [1]): 20%
%Inh (TIE2; [1]): 27%
%Inh (TLK1; [1]): 0%
%Inh (TLK2; [1]): 0%
%Inh (TNIK; [1]): 29%
%Inh (TNK1; [1]): 39%
%Inh (TNK2; [1]): 0%
%Inh (TNNI3K; [1]): 20%
%Inh (TRKA; [1]): 0%
%Inh (TRKB; [1]): 0%
%Inh (TRKC; [1]): 0%
%Inh (TRPM6; [1]): 0%
%Inh (TSSK1B; [1]): 0%
%Inh (TSSK3; [1]): 0%

Cn1cncc1-c1ccc2ncnc(Nc3ccc(OCc4ccccc4)cc3)c2c1 [GW320571]
%Inh (TAOK3; [1]): 0%
%Inh (TBK1; [1]): 0%
%Inh (TEC; [1]): 6%
%Inh (TESK1; [1]): 11%
%Inh (TGFBR1; [1]): 5%
%Inh (TGFBR2; [1]): 29%
%Inh (TIE1; [1]): 30%
%Inh (TIE2; [1]): 0%
%Inh (TLK1; [1]): 4%
%Inh (TLK2; [1]): 0%
%Inh (TNIK; [1]): 0%
%Inh (TNK1; [1]): 0%
%Inh (TNK2; [1]): 29%
%Inh (TNNI3K; [1]): 23%
%Inh (TRKA; [1]): 45%
%Inh (TRKB; [1]): 0%
%Inh (TRKC; [1]): 0%
%Inh (TRPM6; [1]): 0%
%Inh (TSSK1B; [1]): 29%
%Inh (TSSK3; [1]): 16%

Cc1cccc(-c2nc(Nc3cccc(C(N)=O)c3)c3ccccc3n2)n1 [GW876019]
%Inh (TAOK3; [1]): 0%
%Inh (TBK1; [1]): 40%
%Inh (TEC; [1]): 2%
%Inh (TESK1; [1]): 0%
%Inh (TGFBR2; [1]): 15%
%Inh (TIE1; [1]): 0%
%Inh (TIE2; [1]): 41%
%Inh (TLK1; [1]): 0%
%Inh (TLK2; [1]): 4%
%Inh (TNIK; [1]): 2%
%Inh (TNK1; [1]): 5%
%Inh (TNK2; [1]): 15%
%Inh (TNNI3K; [1]): 0%
%Inh (TRKA; [1]): 0%
%Inh (TRKB; [1]): 0%
%Inh (TRKC; [1]): 0%
%Inh (TRPM6; [1]): 0%
%Inh (TSSK1B; [1]): 10%
%Inh (TSSK3; [1]): 0%

Cc1cc(-c2ccc3c(c2)CC[C@@H](N[C@@H](C)c2ccccc2)C3)cnc1N.Cl [GW412617]
%Inh (TAOK3; [1]): 14%
%Inh (TBK1; [1]): 11%
%Inh (TEC; [1]): 1%
%Inh (TESK1; [1]): 11%
%Inh (TGFBR1; [1]): 0%
%Inh (TGFBR2; [1]): 20%
%Inh (TIE1; [1]): 35%
%Inh (TIE2; [1]): 0%
%Inh (TLK1; [1]): 4%
%Inh (TLK2; [1]): 0%
%Inh (TNIK; [1]): 45%
%Inh (TNK1; [1]): 0%
%Inh (TNK2; [1]): 12%
%Inh (TNNI3K; [1]): 27%
%Inh (TRKA; [1]): 82%
%Inh (TRKB; [1]): 10%
%Inh (TRKC; [1]): 8%
%Inh (TRPM6; [1]): 16%
%Inh (TSSK1B; [1]): 37%
%Inh (TSSK3; [1]): 19%

COc1cc(Nc2nccc(N3CCC(NC(=O)Nc4cc(C)ccc4C)C3)n2)cc(OC)c1OC (stereo not shown) [GSK1379762]
%Inh (TAOK3; [1]): 0%
%Inh (TBK1; [1]): 18%
%Inh (TEC; [1]): 14%
%Inh (TESK1; [1]): 0%
%Inh (TGFBR1; [1]): 8%
%Inh (TGFBR2; [1]): 0%
%Inh (TIE1; [1]): 49%
%Inh (TIE2; [1]): 2%
%Inh (TLK1; [1]): 0%
%Inh (TLK2; [1]): 0%
%Inh (TNIK; [1]): 0%
%Inh (TNK1; [1]): 14%
%Inh (TNK2; [1]): 15%
%Inh (TNNI3K; [1]): 0%
%Inh (TRKA; [1]): 18%
%Inh (TRKB; [1]): 0%
%Inh (TRKC; [1]): 20%
%Inh (TRPM6; [1]): 0%
%Inh (TSSK1B; [1]): 7%
%Inh (TSSK3; [1]): 21%

C[C@@H]1CCCCN1c1cc(-c2ccc3c(N)n[nH]c3c2)nc(N)n1 [GSK2258759]
%Inh (TAOK3; [1]): 0%
%Inh (TBK1; [1]): 24%
%Inh (TEC; [1]): 0%
%Inh (TESK1; [1]): 0%
%Inh (TGFBR2; [1]): 0%
%Inh (TIE1; [1]): 0%
%Inh (TIE2; [1]): 0%
%Inh (TLK1; [1]): 23%
%Inh (TLK2; [1]): 4%
%Inh (TNIK; [1]): 0%
%Inh (TNK1; [1]): 0%
%Inh (TNK2; [1]): 18%
%Inh (TNNI3K; [1]): 0%
%Inh (TRKA; [1]): 0%
%Inh (TRKB; [1]): 0%
%Inh (TRKC; [1]): 0%
%Inh (TRPM6; [1]): 16%
%Inh (TSSK1B; [1]): 0%
%Inh (TSSK3; [1]): 2%

Cc1ccc(NC(=O)Nc2cccc(Cl)c2)cc1-c1ccc(C(=O)Nc2ccncc2)cc1 [GSK1398468]
%Inh (TAOK3; [1]): 0%
%Inh (TBK1; [1]): 5%
%Inh (TEC; [1]): 13%
%Inh (TESK1; [1]): 18%
%Inh (TGFBR1; [1]): 30%
%Inh (TGFBR2; [1]): 0%
%Inh (TIE1; [1]): 0%
%Inh (TIE2; [1]): 0%
%Inh (TLK1; [1]): 0%
%Inh (TLK2; [1]): 12%
%Inh (TNIK; [1]): 0%
%Inh (TNK1; [1]): 0%
%Inh (TNK2; [1]): 12%
%Inh (TNNI3K; [1]): 64%
%Inh (TRKA; [1]): 0%
%Inh (TRKB; [1]): 0%
%Inh (TRKC; [1]): 6%
%Inh (TRPM6; [1]): 0%
%Inh (TSSK1B; [1]): 0%
%Inh (TSSK3; [1]): 8%

— publication PMC5540273 (PLoS ONE, 2017)
